# Laboratory results taken from PubChem BioAssay.
# Activity calls are given as the source filed them. Unless noted, no rule for the calls is given here.
# Key:
# [1] = A549 cell viability effects, profiling panel, calcein-AM fluorescence, 48 h, basal (AID 1162); conditions: higher = more signal; also: test concentration not given here
# [2] = adipocyte viability effects, profiling panel, cell-based, 3T3-L1 adipocytes, calcein-AM fluorescence, 48 h, basal (AID 1163); conditions: 3T3-L1 adipocytes viability, higher = more signal; also: test concentration not given here
# [3] = HepG2 cell viability effects, profiling panel, calcein-AM fluorescence, 48 h, basal (AID 1164); conditions: higher = more signal; also: test concentration not given here
# [4] = MM1S cell viability effects, profiling panel, calcein-AM fluorescence, 48 h, basal (AID 1165); conditions: higher = more signal;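 also: viability of MM1S multiple myeloma cells under basal unstimulated conditions; test concentration not given here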
# [5] = basal RPMI8226 viability, no added stimulus, profiling panel, cell-based, calcein-AM fluorescence, 48 h, PK04 Diversity Set (AID 1166); conditions: RPMI8226 myeloma viability, higher = more signal;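 also: cells grown under basal conditions without added stimulus; test concentration not given here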
# [6] = basal HepG2 mitochondrial membrane potential changes, profiling panel, cell-based, JC-1 fluorescence, 24 h, 100 nL compound (AID 1167); conditions: higher = more signal; also: test concentration not given here
# [7] = basal 3T3-L1 adipocyte mitochondrial potential changes, profiling panel, cell-based, JC-1 fluorescence, 3T3-L1 adipocytes, 24 h, 100 nL compound (AID 1168); conditions: JC-1 mitochondrial fluorescence, higher = more signal, called active from +8 up or from −8 down; also: test concentration not given here
# [8] = basal RPMI8226 mitochondrial membrane potential changes, profiling panel, cell-based, JC-1 fluorescence, 24 h, 100 nL compound (AID 1169); conditions: RPMI8226 myeloma, JC-1 mitochondrial potential fluorescence, higher = more signal; also: test concentration not given here
# [9] = basal MM1S mitochondrial membrane potential changes, profiling panel, cell-based, JC-1 fluorescence, 24 h, 100 nL compound (AID 1170); conditions: higher = more signal; also: test concentration not given here
# [10] = A549 lung cancer cell viability effects, profiling panel, resazurin fluorescence, 24 h, PK04 Diversity Set (AID 1171); conditions: higher = more signal, called active from +8 up or from −8 down; also: test concentration not given here
# [11] = HepG2 liver cancer cell viability effects, profiling panel, resazurin fluorescence, 24 h, PK04 Diversity Set (AID 1172); conditions: higher = more signal; also: test concentration not given here
# [12] = basal S. cerevisiae growth modulation, no modifier, primary screen, OD600, strain BY4716, 24 h, basal condition (AID 1173); conditions: OD600, 24 h, higher = more signal, called active from +8 up or from −8 down
# [13] = MM1S myeloma cell viability, profiling panel, resazurin fluorescence, basal, 24 h, PK04 Diversity Set (AID 1174); conditions: higher = more signal, called active from +8 up or from −8 down;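 also: MM1S multiple myeloma cell line; test concentration not given here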
# [14] = target: Dihydroorotate dehydrogenase (quinone), mitochondrial (Plasmodium falciparum (isolate 3D7)) (UniProt Q08210); assay: PfDHODH enzyme inhibitors, primary screen, biochemical, C-terminal His tag, absorbance 600 nm (AID 1175); conditions: DCIP absorbance 600 nm, higher = more signal, called active from +8 up or from −8 down;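 also: recombinant parasite enzyme with a five histidine tag at its C terminus; test concentration not given here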
# [15] = P. aeruginosa biofilm formation inhibitors, primary screen, strain PAO1, LB-PBS medium, absorbance 600 nm (AID 1176); also: test concentration not given here; conditions: P. aeruginosa PAO1 growth/biofilm, A600, 12 h; higher = more signal
# [16] = S. cerevisiae RM11-1a growth modifiers, primary screen, strain RM11-1a, OD600, basal, 24 h (AID 1177); conditions: OD600, 24 h, higher = more signal, called active from +8 up or from −8 down;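 also: cultures grown under basal conditions with no added stressor; test concentration not given here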
# [17] = E. coli acrAB mutant growth effects, primary screen, E. coli filamentation inducers, strain DRC39, OD650, 24 h (AID 1178); conditions: higher = more signal, called active from +8 up or from −8 down;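 also: growth measured as culture turbidity by optical density at 650 nm; test concentration not given here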
# [18] = E. coli acrAB mutant growth effects, primary screen, E. coli filamentation inducers, strain DRC39, OD650, 48 h (AID 1179);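 also: screen aims at cell division blockers that make cells filament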; conditions: E. coli DRC39 delta-acrAB growth, higher = more signal, called active from +8 up or from −8 down
# [19] = RPMI8226 myeloma cell viability, profiling panel, resazurin fluorescence, basal, 24 h, PK04 Diversity Set (AID 1180); conditions: higher = more signal;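 also: RPMI8826 multiple myeloma cell line at 5000 cells per well; test concentration not given here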
# [20] = target: E3 ubiquitin-protein ligase XIAP (Homo sapiens) (UniProt P98170); assay: XIAP binders, primary screen, biophysical, small-molecule microarray, fluorescence 635 nm (AID 1181); conditions: small-molecule microarray binding, higher = more signal;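 also: score merges 667 nm emission and signal to noise over triplicate slides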
# E3 ubiquitin-protein ligase XIAP (Homo sapiens), sequence (P98170 whole entry, looked up): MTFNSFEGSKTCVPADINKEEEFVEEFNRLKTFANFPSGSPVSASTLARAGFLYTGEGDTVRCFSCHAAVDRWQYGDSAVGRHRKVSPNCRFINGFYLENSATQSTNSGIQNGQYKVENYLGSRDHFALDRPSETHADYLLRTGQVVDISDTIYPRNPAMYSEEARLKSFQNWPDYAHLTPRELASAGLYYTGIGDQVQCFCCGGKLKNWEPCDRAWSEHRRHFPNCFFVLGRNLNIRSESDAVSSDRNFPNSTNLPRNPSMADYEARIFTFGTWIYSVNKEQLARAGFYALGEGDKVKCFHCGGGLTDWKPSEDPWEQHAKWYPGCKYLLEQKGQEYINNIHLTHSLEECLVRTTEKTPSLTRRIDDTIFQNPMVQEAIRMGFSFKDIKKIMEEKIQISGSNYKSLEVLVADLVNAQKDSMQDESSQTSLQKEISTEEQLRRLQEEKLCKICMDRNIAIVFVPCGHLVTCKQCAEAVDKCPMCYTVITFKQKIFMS
# Dihydroorotate dehydrogenase (quinone), mitochondrial (Plasmodium falciparum (isolate 3D7)), sequence (Q08210 whole entry, looked up): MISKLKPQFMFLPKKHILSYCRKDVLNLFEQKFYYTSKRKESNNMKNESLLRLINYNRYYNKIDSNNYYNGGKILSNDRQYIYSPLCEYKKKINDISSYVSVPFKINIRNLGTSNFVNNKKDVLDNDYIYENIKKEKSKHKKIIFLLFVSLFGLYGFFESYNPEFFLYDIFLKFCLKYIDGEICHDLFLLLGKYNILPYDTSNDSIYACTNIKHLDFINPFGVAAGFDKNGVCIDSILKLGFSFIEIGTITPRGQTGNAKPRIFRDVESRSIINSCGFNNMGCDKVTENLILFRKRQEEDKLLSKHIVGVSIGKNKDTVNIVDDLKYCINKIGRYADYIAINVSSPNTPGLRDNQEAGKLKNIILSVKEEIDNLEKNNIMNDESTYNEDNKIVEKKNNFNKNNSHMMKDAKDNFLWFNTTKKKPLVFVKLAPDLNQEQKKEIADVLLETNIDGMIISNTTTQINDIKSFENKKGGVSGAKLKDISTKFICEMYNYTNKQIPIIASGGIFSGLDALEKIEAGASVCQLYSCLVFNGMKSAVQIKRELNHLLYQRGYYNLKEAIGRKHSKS
SMILES,z-score [1],z-score [2],z-score [3],z-score [4],z-score [5],z-score [6],z-score [7],z-score [8],z-score [9],z-score [10],z-score [11],z-score [12],z-score [13],composite z-score [14],z-score [15],z-score [16],z-score [17],z-score [18],z-score [19],composite z-score [20]
Cc1cc(C)c(C(O)C2C=CC3C(=O)N(c4ccccc4)C(=O)C3N2Nc2ccc(C#N)cc2)c(C)c1 (stereo not given),0.0841,-1.06,1.33,-0.448,-0.127,-1.71,-1.51 (inactive),0.211,-0.308,0.0763 (inactive),-0.833,0.011 (inactive),0.0952 (inactive),0.623 (inactive),1.26 (inactive),0.384 (inactive),-0.232 (inactive),-0.185 (inactive),-0.451,-0.253
COCCCNC(=O)[C@@]1(CCC(=O)OC(C)(C)C)N=C(c2ccc(OCCCO)cc2)O[C@H]1c1ccccc1CN=[N+]=[N-],0.463,0.892,-0.244,0.153,-0.853,0.88,-0.736 (inactive),0.665,0.5,0.155 (inactive),0.495,-0.78 (inactive),-0.0488 (inactive),-0.256 (inactive),-0.167 (inactive),0.424 (inactive),0.481 (inactive),-0.28 (inactive),0.423,-0.212
COCC(=C=CC[C@@H](O)c1ccc(CO)o1)CCO,2.82,1.72,0.783,0.178,1.94,0.281,-0.24 (inactive),0.824,-1.08,0.559 (inactive),0.59,-3.07 (inactive),0.698 (inactive),-9.96 (active),0.862 (inactive),-3.85 (inactive),1.13 (inactive),1.1 (inactive),0.529,0.116
C=CCOC(=O)[C@@H]1[C@H]2C(=O)O[C@H](c3ccccc3)[C@H](c3ccccc3)N2[C@H](c2ccc(OCCOC(=O)[C@@H]3C[C@@H]4C(=O)NCC(=O)N4[C@@H]3c3cccc(OCCO)c3)cc2)[C@@]12C(=O)Nc1ccc(I)cc12,0.0646,0.904,0.646,-0.0922,0.129,-0.941,1.47 (inactive),-0.446,-1.08,0.0716 (inactive),0.0068,1.24 (inactive),0.132 (inactive),-0.173 (inactive),2.17 (inactive),1.65 (inactive),0.451 (inactive),0.17 (inactive),0.487,0.0586
COc1cc(C(O)C2C=CC3C(=O)N(c4ccccc4)C(=O)C3N2Nc2ccc(C#N)cc2)cc(OC)c1OC (stereo not given),-1.26,0.0434,-0.272,0.0375,-0.269,-1.36,-1.51 (inactive),0.433,-0.314,-0.404 (inactive),-1.28,-2.44 (inactive),-1.62 (inactive),0.198 (inactive),1.36 (inactive),-0.343 (inactive),-0.914 (inactive),-0.386 (inactive),-0.919,0.0819
O=C1O[C@@H](c2ccccc2)[C@@H](c2ccccc2)N2[C@@H](c3ccc(OCCO)cc3)[C@]3(C(=O)Nc4ccc(C#CC5=CCCCC5)cc43)[C@@H](C(=O)O)[C@H]12,1.09,0.771,-0.128,-3.21,-4.57,-4.12,-4.9 (inactive),-0.946,-1.42,0.872 (inactive),0.332,-0.734 (inactive),-1.5 (inactive),-13.5 (active),2.07 (inactive),1.44 (inactive),0.448 (inactive),0.0447 (inactive),-1.43,0.104
CN1CCC(CCCO)=CC1c1ccc(CN2CCCC2)cc1 (stereo not given),-0.701,0.143,-0.86,-0.52,0.559,0.217,-0.0668 (inactive),-0.714,0.00742,0.819 (inactive),0.106,-1.33 (inactive),-0.202 (inactive),-0.27 (inactive),0.661 (inactive),-0.0607 (inactive),0.0543 (inactive),0.201 (inactive),-0.304,0.194
C=CCOC(=O)[C@@H]1[C@H]2C(=O)O[C@H](c3ccccc3)[C@H](c3ccccc3)N2[C@H](c2ccc(OCCOC(=O)[C@@H]3C[C@@H]4C(=O)N[C@@H](Cc5ccccc5)C(=O)N4[C@@H]3c3cccc(OCCO)c3)cc2)[C@@]12C(=O)Nc1ccc(I)cc12,-1.15,0.185,-0.0074,0.359,-1.1,-1.57,0.235 (inactive),-0.505,-1.14,0.789 (inactive),0.134,1.94 (inactive),0.375 (inactive),-0.0168 (inactive),2.17 (inactive),2.94 (inactive),0.421 (inactive),-0.463 (inactive),0.318,0.434
COC(=O)[C@]1(Cc2ccccc2N=[N+]=[N-])N=C(c2ccc(OCCCO)cc2)O[C@@H]1c1ccccc1N=[N+]=[N-],-3.83,-0.504,-5.54,-3.59,-3.94,-2.39,-0.708 (inactive),-1.2,-2.8,-2.87 (inactive),-3.41,-0.569 (inactive),-6.71 (inactive),0.519 (inactive),0.755 (inactive),-0.0599 (inactive),0.2 (inactive),-0.54 (inactive),-7,0.165
C=CC[C@@]1(C(=O)N2CCOCC2)N=C(c2ccc(OCCCO)cc2)O[C@@H]1c1ccccc1N=[N+]=[N-],-0.168,1.02,0.249,-0.791,-1.96,1.38,1.57 (inactive),-0.97,-1.71,-0.915 (inactive),-0.268,-1.24 (inactive),-1.64 (inactive),0.443 (inactive),-0.236 (inactive),0.367 (inactive),0.992 (inactive),0.123 (inactive),-1.33,0.117
CCN(CC)c1ccc(N2CC=CC34O[C@@H]5/C=C\CCCOC(=O)C5[C@H]3C(=O)N(C(CO)C(C)C)[C@@H]4C2=O)cc1 (stereo not given in full),-0.0889,0.102,0.825,0.905,-0.62,-0.243,-0.0916 (inactive),0.139,-0.26,-0.506 (inactive),-0.211,0.282 (inactive),-0.2 (inactive),-0.952 (inactive),-0.36 (inactive),0.831 (inactive),-0.0034 (inactive),0.0801 (inactive),-0.0389,0.336
O=C1C[C@]2(c3ccc([N+](=O)[O-])cc3)C(=O)N(CC(F)(F)F)c3cc(CO)ccc3[C@H]2N1CC12CC3CC(CC(C3)C1)C2,0.831,-0.425,0.655,0.489,0.0342,0.91,-1.2 (inactive),0.308,-0.964,-0.399 (inactive),0.961,0.695 (inactive),-1.2 (inactive),-3.73 (inactive),0.503 (inactive),-0.319 (inactive),0.973 (inactive),0.672 (inactive),-0.157,-0.222
O=C1c2ccccc2[C@@]2(Cc3ccccc3N(Cc3ccccc3)C2=O)[C@H](c2ccc(CO)cc2)N1C1CCCCC1,-0.774,-0.752,-0.466,-0.144,-0.977,-0.689,0.604 (inactive),-0.582,-1.32,-0.022 (inactive),0.281,1.61 (inactive),-0.242 (inactive),-11.6 (active),0.407 (inactive),1.57 (inactive),0.281 (inactive),0.256 (inactive),-0.0776,-0.239
COc1ccc(C(=O)Nc2cccc(CN3C(=O)[C@]4(O[C@H](CC(=O)N5CCC[C@H]5CO)[C@@H]([Si](C)(C)c5ccc(OC)cc5)[C@@H]4C)c4ccccc43)c2)cc1,-0.806,0.902,-3.13,-2.71,-4.33,-1.73,0.248 (inactive),-1.1,-1.64,-2.2 (inactive),-1.72,-0.268 (inactive),-2.7 (inactive),-2.54 (inactive),0.0943 (inactive),0.312 (inactive),0.951 (inactive),0.441 (inactive),-4.84,-0.0998
[N-]=[N+]=NCc1ccccc1[C@@H]1OC(c2ccc(OCCCO)cc2)=N[C@]1(Cc1ccccc1N=[N+]=[N-])C(=O)NCc1ccccc1,0.103,0.0085,-0.829,-0.466,0.22,1.47,-0.385 (inactive),-0.749,-1.37,-0.234 (inactive),0.206,1.15 (inactive),-0.0978 (inactive),0.139 (inactive),0.603 (inactive),1.27 (inactive),-0.954 (inactive),-1.96 (inactive),-1.46,0.0852
COCCOC(=O)N1C(=O)[C@@]2(c3cc(C#CCNC(N)=O)ccc31)[C@H](c1ccc(O)cc1)N1[C@H](c3ccccc3)[C@H](c3ccccc3)OC(=O)[C@H]1[C@@H]2C(=O)NC[C@H](O)c1ccccc1,-0.276,-0.202,0.108,0.208,-0.197,-1.48,-0.563 (inactive),0.326,-0.0292,-0.803 (inactive),-0.197,0.947 (inactive),0.302 (inactive),0.924 (inactive),0.69 (inactive),1.23 (inactive),0.248 (inactive),0.193 (inactive),-0.949,-0.0807
COc1ccc(C(=O)Nc2cccc(CN3C(=O)[C@@]4(O[C@@H](CCn5cc(CCO)nn5)[C@H]([Si](C)(C)c5ccc(OC)cc5)[C@H]4C)c4ccccc43)c2)cc1,-1.31,-0.599,-4.58,-2.88,-4.33,0.254,0.285 (inactive),-0.136,-2.3,-4.55 (inactive),-5.75,-6.12 (inactive),-9.07 (active),1.42 (inactive),0.769 (inactive),3.1 (inactive),1.7 (inactive),0.633 (inactive),-6.23,0.126
